Assay results taken from PMC10726135, “HNF4α isoforms regulate the circadian balance between carbohydrate and lipid metabolism in the liver”.
Whole data set: some 18,000 sequences, median “log2 normalized intensity” near 0.39, cut for the highest 2% near 6.6. The sample holds the highest values, similar sequences and a random draw of the others, so the mix is not that of the screen.

Each sequence was assayed against T1, HNF4alpha2 (COS-7 nuclear extract) (Homo sapiens, UniProt P41235 1-474) (assay: protein-binding microarray; COS-7 nuclear extract on double-stranded Agilent 4x180k PBM; binding buffer, salt, pH and temperature not given in the material; high values mean tight binding). Conditions: chain copies: 2; label: 3' end of strand 1 on the slide; dsDNA, one strand shown.
T1 sequence: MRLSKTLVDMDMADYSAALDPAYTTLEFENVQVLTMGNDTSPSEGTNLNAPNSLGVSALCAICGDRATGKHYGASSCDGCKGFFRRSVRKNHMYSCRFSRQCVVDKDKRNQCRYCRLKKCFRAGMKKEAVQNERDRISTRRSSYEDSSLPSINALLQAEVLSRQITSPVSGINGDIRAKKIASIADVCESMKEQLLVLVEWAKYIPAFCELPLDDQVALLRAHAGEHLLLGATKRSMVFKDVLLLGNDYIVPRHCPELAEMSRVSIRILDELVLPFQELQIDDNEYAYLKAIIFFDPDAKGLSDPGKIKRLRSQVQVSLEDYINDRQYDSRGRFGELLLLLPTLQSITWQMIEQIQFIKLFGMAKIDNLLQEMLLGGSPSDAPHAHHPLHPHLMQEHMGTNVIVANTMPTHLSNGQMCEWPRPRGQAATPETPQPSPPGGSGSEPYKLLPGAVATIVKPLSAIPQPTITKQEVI
Outline: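 Double-stranded oligonucleotides of ~60 nt, representing ~44,000 test sequences in quadruplicate, made up a custom Agilent SurePrint G3 4x180k array. Nuclear extracts from COS-7 cells transiently transfected by CaPO4 with a human HNF4α isoform expression vector were applied, and bound HNF4α was imaged at 2-µm resolution on an Agilent G2565CA scanner. Binding signal refers to the background-corrected, normalized gProcessedSignal output of Agilent software.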

Sequence | binding signal [log2 normalized intensity]
GGCCTTTGGACCCAGACTGAATCACACTACGCCTAGGGAGATTAGAGTATCGGTCGA | 3.76
CCACTGGAGTCTTGTTTGTCAAGTTTGGTAGCCTAGGGAGATTAGAGTATCGGTCGA | 1.81
TTCTTTTTTTTTTTTTTTTTTTTTTGAGATGCCTAGGGAGATTAGAGTATCGGTCGA | 3
AAATCCCCGCCTTTGACACAGGCGACCTTCGCCTAGGGAGATTAGAGTATCGGTCGA | 3.94
AGCCTACCCACCCACACCTCCCCTTTGTTTGCCTAGGGAGATTAGAGTATCGGTCGA | 3.59
GACCAGGTTGTGAGGGAGGGCACAGGCAACGCCTAGGGAGATTAGAGTATCGGTCGA | -0.298
TGTCCAGCACACCTTTTTTTCATGCAAATTGCCTAGGGAGATTAGAGTATCGGTCGA | 0.631
TAATTCTTCTTTGAAAGTTTGGTGGACTTTGCCTAGGGAGATTAGAGTATCGGTCGA | 6.32
CCCATCCAAAGGTCAGCAATCTCAAAGACTGCCTAGGGAGATTAGAGTATCGGTCGA | 2.36
ACTTTGGAACTCAGTTAATGTACAGAGTATGCCTAGGGAGATTAGAGTATCGGTCGA | 0.375
TCTGCACAAAATACAAGTCGTAAAGACCTTGCCTAGGGAGATTAGAGTATCGGTCGA | 0.709
AGTGGAATGTGCCCTTTGACCTCTCTCTCCGCCTAGGGAGATTAGAGTATCGGTCGA | 7.71
GCTGCCGCAGATCCCCGCTCCCCTCCCCCAGCCTAGGGAGATTAGAGTATCGGTCGA | 6.45
TCAGGAGTGATGCCAGAAGATTAGTGATGGGCCTAGGGAGATTAGAGTATCGGTCGA | -0.625
ATTCCAAAAAGCTTTTGTCATGACCTTCGCGCCTAGGGAGATTAGAGTATCGGTCGA | 4.71
GGACTTTGGCCTTACTTGGCCTGTTTGCTGGCCTAGGGAGATTAGAGTATCGGTCGA | 5.51
ATGTACATGGACTTTGAACCAAGATATGCTGCCTAGGGAGATTAGAGTATCGGTCGA | 6.75
ACCCCACGGACTTAAATTGTGCTGTGTCAGGCCTAGGGAGATTAGAGTATCGGTCGA | 1.49
CAAAACTTTAGGACTTTGAACCTTGGGTCTGCCTAGGGAGATTAGAGTATCGGTCGA | 7.13
TCATCTTCAAAGCCAGCAATGGCAGGTCCAGCCTAGGGAGATTAGAGTATCGGTCGA | 1.41
CCCCATGATGATAGCAAACACGATTGGATGGCCTAGGGAGATTAGAGTATCGGTCGA | 0.412
CTGTACACTTACAAGTGTACAAAGGTCACTGCCTAGGGAGATTAGAGTATCGGTCGA | 7.61

Sequence | binding signal [log2 normalized intensity]
AATCATGGGCCCACAGATGATCAAAGGTCAGCCTAGGGAGATTAGAGTATCGGTCGA | 7.06
GAGCAGGGTATCAGTTGAACAGAATAGAGGGCCTAGGGAGATTAGAGTATCGGTCGA | -0.996
TGTGGGCCTCACACCCTCTAGGGTAGATAAGCCTAGGGAGATTAGAGTATCGGTCGA | -0.451
ACCAGCGTAATTCTGGCTCTTTGAGTGGTTGCCTAGGGAGATTAGAGTATCGGTCGA | 0.76
GACAGGATATTTTGAGGGCTCAAAGGTTACGCCTAGGGAGATTAGAGTATCGGTCGA | 5.37
ATCCAGTAGAGGGCATAGCAGATAAGCATTGCCTAGGGAGATTAGAGTATCGGTCGA | -0.984
CTTTGGAACCTGCCCTCTGTCCCATGGTGTGCCTAGGGAGATTAGAGTATCGGTCGA | 2.48
CTGCTTTTGGAATTTGACCTCATTTGCTCCGCCTAGGGAGATTAGAGTATCGGTCGA | 5.7
CCTTACCTCCATTAACTAACCTTTGAACCAGCCTAGGGAGATTAGAGTATCGGTCGA | 6.78
GGTCAGAAAAAGCTGACGCCCCACCCCCTCGCCTAGGGAGATTAGAGTATCGGTCGA | 5.94
GATGATCATGGCTCACTGCACCTTGACCTCGCCTAGGGAGATTAGAGTATCGGTCGA | 7.34
TGGCTAAGACAGGGGCTATTTCTGACCTTTGCCTAGGGAGATTAGAGTATCGGTCGA | 6.5
TGTTTCCAATAGGTTTGATTTCAGCATGTTGCCTAGGGAGATTAGAGTATCGGTCGA | 1.59
GGGTGAAAGGGACTCATCTCCAAACGAGACGCCTAGGGAGATTAGAGTATCGGTCGA | -0.986
TGGGCTCCTGCCTTGGAGAAGTGAACTTTGGCCTAGGGAGATTAGAGTATCGGTCGA | 4.34
TGCTGGAGATGAGGCTCAGACCTGACCTTTGCCTAGGGAGATTAGAGTATCGGTCGA | 6.49
GGACTTGATCCAGGGCAAAGGTCATAATTTGCCTAGGGAGATTAGAGTATCGGTCGA | 6.98
TAAGGAGCTGAGTCATAGTGGACTTTGCCTGCCTAGGGAGATTAGAGTATCGGTCGA | 6.9
AGCAGTCCCTTCCCCCCTCCTCATTGAGAGGCCTAGGGAGATTAGAGTATCGGTCGA | 4.37
CGTCCGTCACCCCTTTCTTTGATTAGGAAAGCCTAGGGAGATTAGAGTATCGGTCGA | 1.54
GCAGAGCAGTTTAGAGAAAGGGTCAAAGGTGCCTAGGGAGATTAGAGTATCGGTCGA | 5.29
CCATCCTACAGGGTATGAATTTAACCTTTGGCCTAGGGAGATTAGAGTATCGGTCGA | 4.2
